Source: PubChem BioAssay (NCATS)
The source made the active and inactive calls. The rule behind the calls is not given here.

tested on: HIV-1 nucleocapsid protein NCp7 (binding to TG oligonucleotide); assay: HIV Nucleocapsid (AID 346); conditions: HIV-1 NC / fluorescein-TGTGTGTG probe, fluorescence polarization;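 note: potency is for inhibitors that block NC binding and lower polarization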
Procedure, shortened: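 Reagents dispensed (10 nM TG4xF, 100 nM HIV-1 NC), plates spun, compounds pin-transferred, then incubated 1 hr at room temperature before FP imaging. Buffer: Hepes pH 7.5, 250mM NaCl, 1uM ZnCl2, 100 uM TCEP, 5 mM 2-mercaptoethanol.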
Potency is the fitted concentration of half-maximal effect.

SMILES	Potency
COc1ccc2[nH]cc(CCNc3ncnc4ccc(-c5cccnc5)cc34)c2c1	> 20 µM (inactive)
CCNc1ncc2nc(-c3cccs3)c(=O)n(Cc3ccc(F)cc3)c2n1	> 20 µM (inactive)
Cc1cccc(CNc2ccnc(-c3ccc(C(=O)N(C)C)cc3)n2)c1	> 20 µM (inactive)
CC(C)NC(=O)N1CCCC2(CCN(C(=O)c3ccco3)CC2)C1	> 20 µM (inactive)
COc1cccc(-c2nc(NCc3ccccc3OC)c3ccccc3n2)c1	> 20 µM (inactive)
CCNc1ncc2ncc(=O)n(C[C@H]3CCCO3)c2n1	> 20 µM (inactive)
c1cncc(-c2nc(NCc3cccs3)c3ccccc3n2)c1	> 20 µM (inactive)
N#Cc1cccc(-c2ccc3ncnc(NCc4cccs4)c3c2)c1	> 20 µM (inactive)
COc1ccccc1CNc1ccnc(-c2ccc(N(C)C)cc2)n1	> 20 µM (inactive)
COc1ccccc1-c1nc(NCCc2cnc[nH]2)c2ccccc2n1	> 20 µM (inactive)
CCNc1ncc2nc(-c3ccc(F)cc3)c(=O)n(C)c2n1	> 20 µM (inactive)
Clc1ccccc1-c1ccc2ncnc(N3CCNCC3)c2c1	> 20 µM (inactive)
COc1ccc(Oc2ncc3nc(-c4ccc(Cl)cc4)c(=O)n(C4CC4)c3n2)cc1	> 20 µM (inactive)
CS(=O)(=O)Nc1cccc(-c2cncnc2Nc2ccccc2)c1	> 20 µM (inactive)
N#Cc1cccc(-c2nc(NCc3cccs3)c3ccccc3n2)c1	> 20 µM (inactive)
COC(=O)N1CCC2(CCN(Cc3nccs3)CC2)CC1	> 20 µM (inactive)
CC(=O)N1CCC2(CCN(Cc3nccs3)CC2)CC1	> 20 µM (inactive)
COCCNc1nc(-c2c(C)noc2C)nc2ccccc12	> 20 µM (inactive)
CN1CCN(c2ncc3nc(-c4ccccc4)c(=O)n(-c4ccccc4)c3n2)CC1	> 20 µM (inactive)
COCC(=O)N1CCC2(CC1)CCN(C(=O)Nc1ccc(OC)cc1)CC2	> 20 µM (inactive)

SMILES	Potency
CCNc1ncc2nc(-c3cccc(C#N)c3)c(=O)n(C)c2n1	> 20 µM (inactive)
O=c1c(-c2ccccc2)nc2cncnc2n1C1CC1	> 20 µM (inactive)
O=C(Oc1ccccc1)N1CCC2(CC1)CCN(c1cccc(-c3ccccc3)c1)CC2	> 20 µM (inactive)
Cc1ccccc1-c1nc(Nc2ccncc2)c2ccccc2n1	> 20 µM (inactive)
Cn1cccc1C(=O)N1CCC2(CCCN(C(=O)Nc3cccc(F)c3)C2)CC1	> 20 µM (inactive)
COc1ccccc1-c1ccc2ncnc(NC3CCNCC3)c2c1	> 20 µM (inactive)
Cc1ccccc1-c1nc(N(C)C)c2ccccc2n1	> 20 µM (inactive)
CN1CCN(c2ncc3nc(-c4ccc(Cl)cc4)c(=O)n(Cc4ccc(F)cc4)c3n2)CC1	> 20 µM (inactive)
Cn1c(=O)c(CCc2ccccc2)nc2cnc(OCc3ccccc3)nc21	> 20 µM (inactive)
COc1ccccc1-c1ccc2ncnc(N3CCN(C)CC3)c2c1	> 20 µM (inactive)
COc1ccc2[nH]cc(CCNc3ncnc4ccc(-c5ccoc5)cc34)c2c1	> 20 µM (inactive)
COc1ccc(C(=O)N2CCC3(CC2)CCN(c2ccncc2)CC3)cc1	> 20 µM (inactive)
COc1ccc(Oc2ncc3nc(-c4cccc(C#N)c4)c(=O)n(CCC#N)c3n2)cc1	> 20 µM (inactive)
COc1ccc(Oc2ncc3nc(-c4ccccc4)c(=O)n(CCC#N)c3n2)cc1	> 20 µM (inactive)
Cc1cccc(CNc2nc(-c3ccoc3)nc3ccccc23)c1	> 20 µM (inactive)
COc1ccc(-c2nc3cnc(N4CCOCC4)nc3n(-c3ccc(OC)cc3)c2=O)cc1	> 20 µM (inactive)
COc1ccc(CNc2ccnc(-c3c(C)noc3C)n2)c(OC)c1	> 20 µM (inactive)
CS(=O)(=O)N1CCC2(CC1)CN(c1cccc(-c3ccccc3)c1)C2	> 20 µM (inactive)
COc1ccc(CNc2nc(-c3ccccc3CN(C)C)nc3ccccc23)c(OC)c1	> 20 µM (inactive)
c1ccc2c(N3CCNCC3)nc(-c3ccoc3)nc2c1	> 20 µM (inactive)
